Experimental data from PubChem BioAssay (Tox21).
Inconclusive results are not listed. A number with no mark means an inactive call. The call rests on the fitted dose curve; in most records, active means well fitted activation curve with a large enough effect in the repeat runs; inconclusive means weak or mixed curves; inactive means flat fitted curve, though single readings scatter.

Test: A CellTox Green Cytotoxicity Assay to monitor cytotoxicity in HEK293 cells - 16 hour (AID 1224888); further: nearly all actives have a fitted effect of over 35% in size
Conditions: CellTox Green fluorescence; series mostly up to 76.8 µM; activity change: at the top concentration
Method in brief: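 Seeding of HEK293 cells together with cytotoxicity dye preceded a 5 h incubation at 37 C/5% CO2. Test compounds in DMSO were then added and fluorescence monitored across 40 h.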
On the % scale 0 is the no-effect control and ±100 the full control effect.

Row | SMILES | activity change
1 | c1ccc(CNCc2ccccc2)cc1 | -0.832%
2 | O=C1Nc2cc(Cl)ccc2Oc2ccccc21 | 0.207% [at 35.3 µM, active compounds read high]
3 | CCN(CC)C(C)CN1c2ccccc2Sc2ccccc21 (centres undefined) | -19.5% [at 35.3 µM, active compounds read high]
4 | CC(=O)CC(=O)c1ccccc1 | -6.92%
5 | Cn1c(NCCN(CCO)CCCc2ccc([N+](=O)[O-])cc2)cc(=O)n(C)c1=O | 15.7% [at 35.3 µM, active compounds read high]
6 | CCN1CCC[C@H]1CNC(=O)c1c(OC)ccc(Br)c1OC | -0.915% [at 35.3 µM, active compounds read high]
7 | CN1CCC(=C2c3ccccc3C=Cc3ccccc32)CC1 | -2.2% [at 35.3 µM, active compounds read high]
8 | CC[C@@H]1C[C@H](N(Cc2cc(C(F)(F)F)cc(C(F)(F)F)c2)C(C)=O)c2cc(C(F)(F)F)ccc2N1C(=O)OC(C)C | -0.207%
9 | Cn1c(N)nc2nc[nH]c2c1=O | 3.74%
10 | CC(C)CCCCCCOC(=O)c1ccc(C(=O)OCCCCCCC(C)C)c(C(=O)OCCCCCCC(C)C)c1 | 1.38%
11 | CC(=O)/C=C/C1C(C)=CCCC1(C)C (centres undefined) | -0.299%
12 | SC1CCCC1 | -4.93%
13 | CC(C)(C)C(=O)OCOP(=O)(COCCn1cnc2c(N)ncnc21)OCOC(=O)C(C)(C)C | -0.182% [at 35.3 µM, active compounds read high]
14 | CN(C(=O)CCCOc1ccc2[nH]c(=O)ccc2c1)C1CCCCC1 | 4.02% [at 35.3 µM, active compounds read high]
15 | CCCOc1ccc2nc(NC(=O)OC)[nH]c2c1 | 0.734% [at 35.3 µM, active compounds read high]
16 | O=C1[C@H](CC[C@H](O)c2ccc(F)cc2)[C@@H](c2ccc(O)cc2)N1c1ccc(F)cc1 | 1.79% [at 35.3 µM, active compounds read high]
17 | Nc1nc(N)c(-c2ccccc2)s1 | -4.34% [at 35.3 µM, active compounds read high]
18 | C=CC(=O)OCCOC(=O)CCC(=O)O | -6.62%
19 | O=C(CC(=O)c1ccccc1)c1ccccc1 | -5.66%
20 | COC(=O)C(C)=O | -6.65%

Row | SMILES | activity change
21 | CN(C)C/C=C(/c1ccc(Br)cc1)c1cccnc1 | 0.953% [at 35.3 µM, active compounds read high]
22 | CC[C@]12CCCN3CCc4c(n(c5ccccc45)C(=O)C1)[C@@H]32 | 16.3% [at 35.3 µM, active compounds read high]
23 | Nc1nc(N)c2nc(CNc3ccc(C(=O)N[C@@H](CCC(=O)O)C(=O)O)cc3)cnc2n1 | -4.79%
24 | C=Cc1c(C)c2cc3[nH]c(cc4nc(cc5nc(cc1[nH]2)C(C)=C5CCC(=O)O)C(CCC(=O)O)=C4C)c(C)c3C=C | -13.3% [at 35.3 µM, active compounds read high]
25 | O=C(Cl)c1c(Cl)cccc1Cl | 2.23%
26 | O=C(c1ccc(O)cc1)c1ccc(O)cc1 | 1.43%
27 | CCCCC(CC)COCCCN (centres undefined) | 11.3%
28 | O=c1[nH]cnc2ccccc12 | 0.0094%
29 | Nc1nc(CC(=O)O)cs1 | -12%
30 | Cc1ccc(C(=O)C(C)CN2CCCCC2)cc1 (centres undefined) | 0.218% [at 35.3 µM, active compounds read high]
31 | Oc1ccc(O)c2c(O)cccc12 | -17.4%
32 | CC/C(=C\C(=N/O)C(N)=O)C(C)[N+](=O)[O-] (centres undefined) | -1.17%
33 | CCCCOC(=O)c1ccccc1C(=O)OCC(CC)CCCC (centres undefined) | 5.79%
34 | O=C=NC1CCC(CC2CCC(N=C=O)CC2)CC1 (centres undefined) | -0.298%
35 | CCOc1cc(OCC)c(C(=O)CCC(=O)O)cc1OCC | -1.08% [at 35.3 µM, active compounds read high]
36 | O=CNc1ccccc1 | 0%
37 | CCOc1nc2cccc(C(=O)O)c2n1Cc1ccc(-c2ccccc2-c2nn[nH]n2)cc1 | -20.2% [at 35.3 µM, active compounds read high]
38 | CCCCCCc1ccc(N)cc1 | 11.1%
39 | O=C(O)Cc1cc(I)c(Oc2ccc(O)c(I)c2)c(I)c1 | -1.35%
